# Measurements published in PubChem BioAssay (NCI).
# Compounds without any hit were thinned out: in the full panel of roughly 83,000, 20% have a hit.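 Testing used 96-well plates and a 48-hour single-concentration exposure. Example: -40 means 40% of the starting cells died.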 A number with no mark means an inactive call. Calls of active or inactive are those of the source. The calls were made as follows: active = growth percent below 10; inactive = the rest.
# How the values were obtained:
# Test in all cases: NCI-60 one-dose screen, 48 h (100 = growth as untreated, 0 = no growth, -100 = all killed)
# Conditions in all cases: 10 µM unless noted
# [1] = tested on: NCI-H23 lung
# [2] = tested on: NCI-H322M lung
# [3] = tested on: HOP-62 NSCLC
# [4] = tested on: NCI-H460 lung
# [5] = tested on: HOP-92 NSCLC
# [6] = tested on: NCI-H522 lung
# [7] = tested on: A549/ATCC NSCLC
# [8] = tested on: 786-0 renal
# [9] = tested on: COLO 205 colon
# [10] = tested on: DU-145 prostate
# [11] = tested on: K-562 leukemia
# [12] = tested on: MALME-3M melanoma
# [13] = tested on: MDA-MB-231 breast
# [14] = tested on: RXF 393 renal
# [15] = tested on: SF-268 CNS
# [16] = tested on: SF-295 CNS
# [17] = tested on: SF-539 CNS
# [18] = tested on: UACC-257 melanoma
# [19] = tested on: M14 melanoma
# [20] = tested on: HCT-15 colon
SMILES,growth [1],growth [2],growth [3],growth [4],growth [5],growth [6],growth [7],growth [8],growth [9],growth [10],growth [11],growth [12],growth [13],growth [14],growth [15],growth [16],growth [17],growth [18],growth [19],growth [20]
CCOC(=O)c1cnc2c(C)cccc2c1Nc1ccc(C(C)=O)cc1,32.1%,42.7%,-76.6% (active),-68.6% (active),-1.13% (active),-78.5% (active),-60.9% (active),8.84% (active),-91.5% (active),22%,-21.5% (active),-81% (active),11.2%,-54.5% (active),43.5%,-82.2% (active),-44.9% (active),-58.4% (active),-67.6% (active),0.0229% (active)
O=C(O)CCC(=O)c1ccc(C2CCCCCC2)cc1,97.9%,97.5%,98.8%,107%,99.7%,87.5%,99.6%,95.8%,104%,108%,90.2%,91.5%,109%,115%,97.5%,97.4%,97.1%,94.6%,102%,105%
COc1ccc(C2C3=C(COC3=O)N(CCO)c3cc4c(cc32)OCCO4)cc1 (stereo not given),97.2%,125%,80.4%,77.4%,102%,58.2%,76.6%,87.5%,84.2%,106%,53.1%,103%,91.2%,75.5%,86.5%,55.8%,83.1%,69%,77.7%,65.6%
O=C(NC1CCCCC1)C(c1cccs1)N(CCc1ccccc1)C(=O)c1ccco1 (stereo not given),86.1%,96.5%,90.6%,103%,75.5%,65.2%,92.2%,91.1%,96.1%,103%,82.8%,-11.2% (active),98.5%,97.3%,92.6%,84.7%,90.9%,98.6%,93.7%,93.4%
COC(=O)/C(CCC=C(C)C)=C1\[C@@H](OC(C)=O)C[C@@]2(C)[C@H]1C[C@@H](O)[C@H]1[C@@]3(C)CC[C@H](NC(=O)c4cnccn4)[C@@H](C)[C@@H]3CC[C@@]12C,103%,108%,102%,109%,100%,89.6%,97.9%,92.2%,110%,93.7%,85.5%,100%,96.5%,107%,94.8%,103%,105%,110%,99.8%,96.3%
O=[N+]([O-])c1cc2c(ccc3occc32)o1,39.5%,61%,63.5%,-28.2% (active),26.6%,25.7%,26.1%,71.3%,-24.1% (active),-7.23% (active),11.9%,-33.1% (active),17.3%,-2.62% (active),18.5%,-34.9% (active),33.5%,-20.1% (active),-8.26% (active),12.1%
COc1cc(C2C3=C(COC3=O)N(CCO)c3cc4c(cc32)CCC4)cc(OC)c1O (stereo not given),45.1%,53.1%,41.2%,-22.7% (active),97.5%,-24.5% (active),18.1%,27%,13.6%,-25.8% (active),14.7%,54.7%,18%,-35.8% (active),43.6%,-2.29% (active),-22.6% (active),36.2%,1.16% (active),17.9%
COc1cccc(-c2nn(C)c3sc(C(=O)NCCN4CCN(c5ccccc5F)CC4)cc23)c1,91.2%,87.3%,81.4%,57.6%,14.9%,60.9%,74.7%,57.6%,-78.4% (active),89.4%,-35.5% (active),-87% (active),30.8%,41.3%,76.9%,-55.6% (active),56.4%,-67.3% (active),-90.1% (active),29.3%
O=c1oc2ccc(I)cc2c(=O)n1-c1ccc(Br)cc1F,5.56% (active),5.24% (active),-11.7% (active),2.84% (active),-11.7% (active),-10% (active),7.12% (active),4.56% (active),50.3%,16.6%,7.02% (active),-26.7% (active),-21.2% (active),3.07% (active),9.55% (active),-58.1% (active),4.36% (active),-13.6% (active),-0.737% (active),-7.61% (active)
CCOC(=O)C1(Cc2ccccc2)CCN(Cc2cccc(OC)c2O)CC1,18.3%,20.3%,12.9%,-13% (active),30.6%,17.1%,2.47% (active),6.33% (active),10.2%,10.8%,8.73% (active),12%,22.1%,-13.9% (active),5.65% (active),-22.2% (active),5.93% (active),-4.96% (active),2.78% (active),24%
COc1cc(C=C2C(=O)N(C)C(=O)N(C)C2=O)cc(CN2CCCCC2)c1O,96.6%,102%,93.1%,108%,101%,94.3%,100%,95.5%,111%,104%,96.4%,93.3%,98.1%,116%,94.1%,104%,100%,104%,102%,104%
O=C(CN1C=NC2C(N3CCOCC3)=NC=NC21)c1cccc2ccccc12 (stereo not given),103%,98.8%,99.2%,103%,90.2%,90.2%,90.1%,101%,119%,105%,107%,114%,88.1%,100%,84.7%,102%,98.9%,101%,105%,95.8%
COc1ccc(CSc2nnc(SCC(=O)Nc3ccc(Cl)cc3)s2)cc1,80.5%,65.4%,89%,37.6%,78%,67.7%,62.4%,68.7%,56.1%,65.2%,15.6%,121%,72.1%,104%,70.5%,-12.6% (active),86.6%,99%,39.9%,48.1%
Cc1ccc2cc3c(N)c4c(C)ccc(C)c4nc3nc2c1,89.4%,72.4%,76.3%,53%,29.4%,-23.9% (active),45.1%,54.2%,-53.3% (active),80.5%,-18.6% (active),-77% (active),7.18% (active),45.1%,17.4%,-45.8% (active),-68% (active),-78.8% (active),-79.1% (active),10.8%
NCCOc1ccccc1/C=C1\c2ccccc2-c2ccc([N+](=O)[O-])cc21,1.49% (active),51.1%,-71.1% (active),-85.1% (active),-1.14% (active),21.3%,-74.6% (active),-41.5% (active),-75.4% (active),-42.3% (active),-44.9% (active),26%,17.9%,1.55% (active),18.1%,6.73% (active),8.01% (active),63.9%,0.981% (active),-52.7% (active)
O=C(Nc1ccc(F)c(Cl)c1)Nc1ccc(Cl)c(Cl)c1,86.1%,102%,74.2%,76.9%,65.1%,66.4%,71.8%,87.2%,89%,88.4%,15.4%,57.5%,76%,72.8%,88.1%,36.6%,80.3%,84.1%,53.6%,53.1%
